Active and inactive are the calls of the source.

The target of test [1] is Albumin (Bos taurus) (UniProt P02769). Briefly: compounds binding labelled BSA control protein – biochemical, small-molecule microarray, Alexa647 label, 635/667 nm fluorescence, artefact control for SMM control protein annotation, profiling panel (AID 1118).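 Also: score merges 667 nm emission intensity and signal-to-noise per printed compound spot.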 Conditions: BSA-A647 binding, fluorescence 635 nm, higher = more signal.
Test [2] can be described thus: probe aXIP binding to arrayed compounds – biochemical, NeuroSMM set, 635/667 nm fluorescence, primary screen (AID 1119).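 Also: probe is the protein aXip251-270 applied at 1 µg/mL to compound-printed slides; binding of probe to printed compounds measured as 667 nm fluorescence plus signal to noise.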 Conditions: small-molecule microarray, higher = more signal, called active from +8 up or from −8 down.
Test [3] is described as follows: probe aNOTCH3 binding on compound microarray – biochemical, small-molecule microarray, 635/667 nm fluorescence, primary screen (AID 1120).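 Also: probe is a biotin-tagged antibody raised against NOTCH3 rather than NOTCH3 protein; score merges spot fluorescence near 667 nm with spot signal to noise.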 Conditions: higher = more signal.
Test [4] can be described thus: probe aNOTCH2 binding on compound microarray – biochemical, small-molecule microarray, 635/667 nm fluorescence, primary screen (AID 1121).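 Also: score merges feature fluorescence read at 667 nm with its signal to noise.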 Conditions: higher = more signal.
The target in test [5] is Carbonic anhydrase 2 (Homo sapiens) (UniProt P00918). Briefly: compounds binding carbonic anhydrase 2 – biochemical, small-molecule microarray, Alexa647-labelled CAII, profiling panel (AID 1122). Conditions: CAII-A647 binding fluorescence, higher = more signal.
Test [6] in a line: COS7 lysate on small-molecule microarray, probe aHis, 635 nm (AID 1123).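 Also: z-score combines 667nm fluorescence intensity with signal-to-noise per printed compound spot.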 Conditions: COS7 cell lysate, fluorescence, higher = more signal.
A short description of test [7]: probe aLAP1 signal on lysate-treated microarray – cell lysate, small-molecule microarray, COS7 lysate, primary screen (AID 1124).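 Also: lysate comes from COS7 cells expressing LAP1 and is applied at 0.3 µg/mL; score merges spot fluorescence near 667 nm with signal-to-noise over triplicate slides.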 Conditions: probe aLAP1, fluorescence, higher = more signal.
In test [8] the test system is Sam68 (KHDRBS1). Nature of the test: compounds binding KHDRBS1 protein – biochemical, small-molecule microarray, 635 nm fluorescence, primary screen (AID 1125).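 Also: score merges 667 nm channel intensity with signal to noise over triplicate slides.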 Conditions: higher = more signal.
Test [9] has as its system Chordin-like protein 2 (CHRDL2). Nature of the test: compounds binding chordin-like 2 – biochemical, small-molecule microarray, 635 nm fluorescence, primary screen (AID 1126).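 Also: printed compound slides probed with Chrdl2 protein at 4 µg/mL for 1 h at 4 C; score merges 667 nm emission intensity with signal to noise over three replicate slides.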 Conditions: fluorescence 635 nm, higher = more signal.
The target in test [10] is Concanavalin-A (Canavalia ensiformis) (UniProt P02866). Briefly: compounds binding concanavalin A lectin – biochemical, small-molecule microarray, Alexa647 label, 635 nm, artefact control for SMM control protein annotation, primary screen (AID 1127).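 Also: z combines 667 nm emission intensity with signal-to-noise across three replicate slides.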 Conditions: ConA-A647 binding fluorescence, higher = more signal.
Chain of Concanavalin-A (Canavalia ensiformis) (P02866 whole entry, looked up): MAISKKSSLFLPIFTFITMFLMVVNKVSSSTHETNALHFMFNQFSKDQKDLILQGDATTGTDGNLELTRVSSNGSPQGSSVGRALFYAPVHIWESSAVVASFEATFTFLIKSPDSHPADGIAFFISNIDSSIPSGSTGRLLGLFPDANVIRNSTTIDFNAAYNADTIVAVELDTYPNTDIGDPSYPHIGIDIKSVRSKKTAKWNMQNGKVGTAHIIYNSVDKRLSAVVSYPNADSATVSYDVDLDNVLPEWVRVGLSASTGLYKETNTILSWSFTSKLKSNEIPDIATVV

Chain of Albumin (Bos taurus) (P02769 whole entry, looked up): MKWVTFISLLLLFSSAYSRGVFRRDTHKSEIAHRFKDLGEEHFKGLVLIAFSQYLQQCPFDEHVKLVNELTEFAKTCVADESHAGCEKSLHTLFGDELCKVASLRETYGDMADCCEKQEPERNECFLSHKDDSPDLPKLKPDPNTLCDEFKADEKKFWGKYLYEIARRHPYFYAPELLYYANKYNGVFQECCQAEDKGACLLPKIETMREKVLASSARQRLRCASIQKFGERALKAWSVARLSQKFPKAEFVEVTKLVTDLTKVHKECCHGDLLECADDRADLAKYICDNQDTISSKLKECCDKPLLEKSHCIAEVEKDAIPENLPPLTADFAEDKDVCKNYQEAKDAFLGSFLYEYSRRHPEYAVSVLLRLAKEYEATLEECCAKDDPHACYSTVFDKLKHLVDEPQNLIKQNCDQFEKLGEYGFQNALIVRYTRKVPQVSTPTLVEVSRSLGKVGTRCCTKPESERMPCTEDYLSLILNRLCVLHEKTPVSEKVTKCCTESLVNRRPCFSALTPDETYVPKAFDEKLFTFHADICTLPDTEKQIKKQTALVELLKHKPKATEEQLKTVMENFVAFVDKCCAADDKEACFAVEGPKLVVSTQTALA

For the molecule `[N-]=[N+]=NCc1ccccc1C[C@]1(C(=O)N2CCCCC2)N=C(c2ccc(OCCCO)cc2)O[C@H]1c1ccccc1`, the composite z-score in [1] is -0.0604; in test [3], 0.23; in test [4] it was -0.0323; in [5] it was 0.564; in [6] it was 1.22; in test [7], -0.0174. Also, the figures for the composite z-score in test [8], in test [9] and in test [10] were 0.979, -1.02 and 0.717, respectively. Further, the composite Z-score in test [2] is 0.397 (inactive).

For `Cc1ccc(S[C@]2(C(=O)NCC(F)(F)F)CC(=O)N(C3CCCCC3)[C@@H]2c2ccc(CO)cc2)cc1`, the composite z-score in test [1] was 0.344; in test [3], -0.161; in test [4] it was -0.11; in [5], 0.702; in [6], 2; in [7] it was 0.298. In addition, the composite z-score in [8] was 0.626; in test [9], -0.339; in test [10], -0.123. The composite Z-score in [2] is 0.399 (inactive).

Take `O=C1C2C=CC(C(O)C(c3ccccc3)c3ccccc3)N(Nc3ccccc3)C2C(=O)N1c1ccccc1` (stereo not given): the composite z-score in test [1] was 0.876; in test [3], 0.278; in [4], -0.0633; in test [5] it was 0.619; in test [6], 2.17; in test [7], 0.0595. Besides, the results for the composite z-score in [8], in [9] and in test [10] were 1.3, -0.236 and 0.942, respectively. In addition, in [2], the composite Z-score was 0.312 (inactive).

Take `NC(=O)NCC#Cc1ccc2c(c1)[C@]1(C(=O)N2)[C@H](C(=O)Nc2nc3ccccc3s2)[C@H]2C(=O)O[C@H](c3ccccc3)[C@H](c3ccccc3)N2[C@@H]1c1ccc(OCCO)cc1`: the composite z-score in test [1] was 0.0054; in [3], -0.0956; in test [4], -0.238; in test [5] it was 0.136; in test [6], 0.408; in [7], 0.109. In addition, the composite z-score is -0.137 in test [8], -0.258 in test [9] and 0.318 in test [10]. For the same molecule, the composite Z-score in test [2] was 0.367 (inactive).

With `CN(C)C(=O)[C@]1(Cc2ccccc2)N=C(c2ccc(OCCCO)cc2)O[C@@H]1c1ccccc1`, the composite z-score in test [1] is 0.62; in [3], -0.046; in test [4] it was -0.0531; in test [5], 0.687; in [6] it was 2.68; in [7], 0.429. The composite z-score in [8] is 0.978; in test [9], -1.01; in test [10], 0.915. In test [2], the composite Z-score is 0.572 (inactive).

On to `COc1ccc([Si](C)(C)[C@@H]2[C@@H](CC(=O)N(CCO)Cc3ccccc3)O[C@]3(C(=O)N(Cc4ccc(N5CCC5=O)cc4)c4ccccc43)[C@H]2C)cc1`, for which the composite z-score is 0.212 in [1]; -0.178 in test [3]; -0.218 in test [4]; -0.23 in [5]; 0.711 in test [6]; -0.161 in [7]. In addition, the composite z-score in test [8] stood at 0.0201; in [9], 0.508; in test [10] it was 0.783. The composite Z-score in test [2] is -0.272 (inactive).

Consider `O=C1O[C@@H](c2ccccc2)[C@@H](c2ccccc2)N2[C@@H](c3ccc(O)cc3)[C@]3(C(=O)Nc4ccc(C#CC5=CCCCC5)cc43)[C@@H](C(=O)N3CCCCCCC3)[C@H]12`, for which the composite z-score is 0.508 in [1]; 1.24 in test [3]; 0.276 in test [4]; 0.589 in test [5]; 2.97 in [6]; 1.85 in test [7]. Also, the composite z-score in test [8] came out at 1.29; in test [9], 0.543; in test [10], 0.702. Further, in test [2], the composite Z-score is 2.78 (inactive).

Regarding `CCOC(=O)C1=CC[C@@H](c2ccc(F)cc2)N(S(=O)(=O)c2ccc(C)cc2)[C@H]1c1ccc([N+](=O)[O-])cc1`, the composite z-score in [1] is 0.854; in test [3] it was 0.137; in [4], -0.14; in test [5] it was 0.223; in [6], 2; in test [7] it was -0.0775. The composite z-score in test [8] was 1.2; in test [9], -0.493; in [10], 1.09. In [2], the composite Z-score was 0.348 (inactive).

As for `O=C1C2C=CC(C(O)c3cccc(O)c3)N(Nc3ccccc3F)C2C(=O)N1c1ccccc1` (stereo not given), the composite z-score in [1] was 0.92; in test [3], 0.025; in test [4], -0.141; in test [5] it was 0.756; in [6], -0.0811; in [7], -0.841. For the same molecule, the values for the composite z-score in [8], in test [9] and in test [10] were 0.664, -0.406 and 0.0597, respectively. Further, in [2], the composite Z-score is -0.539 (inactive).

Consider `C=C(COC)/C(=C/C[C@@H](OC(C)=O)c1ccccc1OCCO)c1cc(C(=O)OC)ccc1OC`, for which the composite z-score is 0.27 in [1]; 0.213 in [3]; -0.122 in test [4]; 0.388 in [5]; 0.283 in test [6]; 0.0845 in test [7]. Besides, the composite z-score was 0.844 in test [8], -0.183 in test [9] and 0.369 in test [10]. Further, the composite Z-score in [2] was 1.02 (inactive).

As to `CCCCN1CC=CC23O[C@@H]4C=CCOC(=O)[C@@H]4[C@H]2C(=O)N(CCO)[C@@H]3C1=O` (stereo not given in full), the composite z-score was -0.852 in test [1]; 0.177 in test [3]; -0.185 in [4]; 0.85 in test [5]; -0.291 in test [6]; -0.217 in test [7]. Moreover, the values for the composite z-score in [8], in [9] and in test [10] were -0.779, -1.68 and -1.09, respectively. Also, the composite Z-score in test [2] was -0.483 (inactive).

Take `C[N+](C)(C)CCCC[C@@H]1NC(=O)[C@H]2C[C@@H](C(=O)NCCCCCNC(=O)CS)[C@@H](c3ccc(O)cc3)N2C1=O`: the composite z-score in [1] was 0.896; in test [3] it was -0.154; in test [4], -0.158; in [5], 0.678; in test [6], 1.45; in test [7], 0.361. For the same molecule, the composite z-score stood at 0.616 in test [8], 0.268 in test [9] and 0.997 in test [10]. Also, the composite Z-score in test [2] is 0.325 (inactive).

Regarding `COC(=O)[C@@]1(Cc2ccc(F)cc2)[C@H]2c3cc(C(=O)N(C)C)n(CCn4cc([N+](=O)[O-])nc4C)c3C[C@H]2CN1C(=O)c1ccccc1`, the composite z-score in [1] worked out at 0.781; in test [3], 0.0203; in test [4] it was 0.107; in test [5], 0.477; in [6], 2.02; in test [7], 0.317. Further, the composite z-score in test [8] is 0.155; in [9], -0.187; in [10], 0.294. The composite Z-score in [2] was -0.133 (inactive).

In the case of `COC(=O)[C@@]1(Cc2ccc(OC)cc2)[C@H]2c3cc(C(=O)N(C)C)n(Cc4ccsc4Br)c3C[C@H]2CN1C(=O)c1ccccc1`, the composite z-score in test [1] worked out at 0.968; in [3] it was 0.69; in test [4], 0.371; in test [5], 0.898; in test [6], 1.65; in test [7] it was 0.107. The figures for the composite z-score in test [8], in test [9] and in [10] were 0.399, -0.0018 and 0.852, respectively. The composite Z-score in [2] is -0.362 (inactive).

With `COC(=O)[C@H](Cc1ccc(O)cc1)N1CC2=CCCC=C[C@@H]2[C@H]1[C@H](O)Cc1ccccc1`, the composite z-score in test [1] was 0.293; in [3], -0.0319; in test [4] it was -0.0772; in test [5], 0.669; in [6], 0.16; in test [7], -0.0126. In addition, the composite z-score in [8] was -0.163; in test [9], 0.706; in test [10] it was 0.295. In addition, the composite Z-score in [2] is -0.223 (inactive).

Turning to `Cc1ccc(S[C@]2(C(=O)NCCCN(C)C)CC(=O)N(Cc3ccccc3Cl)[C@@H]2c2ccc(CO)cc2I)cc1`, the composite z-score in test [1] was -0.153; in test [3], -0.136; in [4] it was -0.142; in [5], 0.815; in test [6], 0.429; in [7], 0.0345. For the same molecule, the values for the composite z-score in [8], in [9] and in [10] were -0.406, -0.697 and -0.708, respectively. The composite Z-score in test [2] was 0.153 (inactive).

For the origin of these results see PubChem BioAssay.
